# Paper PMC7862700, “An all-to-all approach to the identification of sequence-specific readers for epigenetic DNA modifications on cytosine”
# Assays:
# Test in all cases: DAPPL (digital affinity profiling via proximity ligation, sequencing); 10 mM Tris-HCl pH 7.5, 50 mM NaCl, 1 mM DTT, 4% glycerol, room temperature, 30 min; GST-TFs on glutathione beads, 16-mer random dsDNA library, 0.1% formaldehyde crosslink after washing; high values mean tight binding
# Settings in all cases: protein: recombinant; tags: N-terminal GST; dsDNA, one strand shown
# [1] = target: T1, ELK1 (Homo sapiens, UniProt P19419 1-428)
# T1 sequence: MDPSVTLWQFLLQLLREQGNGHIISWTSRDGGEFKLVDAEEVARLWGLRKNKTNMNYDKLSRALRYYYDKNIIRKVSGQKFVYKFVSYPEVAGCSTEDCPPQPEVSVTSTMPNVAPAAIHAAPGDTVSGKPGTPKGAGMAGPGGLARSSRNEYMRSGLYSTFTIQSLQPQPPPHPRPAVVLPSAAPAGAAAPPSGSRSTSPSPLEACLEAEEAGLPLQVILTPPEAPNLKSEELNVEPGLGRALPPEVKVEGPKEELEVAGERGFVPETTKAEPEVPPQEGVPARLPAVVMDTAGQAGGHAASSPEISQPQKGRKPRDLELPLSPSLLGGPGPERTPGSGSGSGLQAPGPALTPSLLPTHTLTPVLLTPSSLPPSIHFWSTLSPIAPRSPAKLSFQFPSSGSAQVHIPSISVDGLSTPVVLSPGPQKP
# Procedure, shortened: (§1)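 Human transcription factors fused to GST were expressed in yeast, captured on glutathione beads, given DNA barcodes and pooled with a GST-only negative control. Pools were incubated with 200 nmole of a 16-mer random double-stranded DNA library in Tris/NaCl/DTT/glycerol buffer at room temperature for 30 min. They were then washed, crosslinked with 0.1% formaldehyde, proximity-ligated (BsaI/T4 ligase, 1 h, 37 °C), PCR-amplified and sequenced on an Illumina NextSeq500. Binding signal is each 6-mer's read frequency for a factor divided by its frequency for the GST control.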
# [2] = target: T2, GABPA (Homo sapiens, UniProt Q06546 1-454)
# T2 sequence: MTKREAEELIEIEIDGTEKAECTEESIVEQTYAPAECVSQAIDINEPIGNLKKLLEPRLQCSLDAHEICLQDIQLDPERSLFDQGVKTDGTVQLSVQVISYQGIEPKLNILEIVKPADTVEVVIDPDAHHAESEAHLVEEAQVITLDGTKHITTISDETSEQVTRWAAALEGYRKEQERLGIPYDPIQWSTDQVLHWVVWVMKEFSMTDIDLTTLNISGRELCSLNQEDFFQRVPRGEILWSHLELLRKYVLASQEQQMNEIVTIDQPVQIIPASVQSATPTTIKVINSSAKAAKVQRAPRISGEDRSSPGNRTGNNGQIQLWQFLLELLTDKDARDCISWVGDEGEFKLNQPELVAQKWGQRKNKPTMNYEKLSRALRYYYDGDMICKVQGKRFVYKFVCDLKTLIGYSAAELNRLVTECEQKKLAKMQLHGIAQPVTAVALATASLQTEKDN
# Procedure, shortened: as §1
# [3] = target: T3, ERG (Homo sapiens, UniProt P11308 1-479)
# T3 sequence: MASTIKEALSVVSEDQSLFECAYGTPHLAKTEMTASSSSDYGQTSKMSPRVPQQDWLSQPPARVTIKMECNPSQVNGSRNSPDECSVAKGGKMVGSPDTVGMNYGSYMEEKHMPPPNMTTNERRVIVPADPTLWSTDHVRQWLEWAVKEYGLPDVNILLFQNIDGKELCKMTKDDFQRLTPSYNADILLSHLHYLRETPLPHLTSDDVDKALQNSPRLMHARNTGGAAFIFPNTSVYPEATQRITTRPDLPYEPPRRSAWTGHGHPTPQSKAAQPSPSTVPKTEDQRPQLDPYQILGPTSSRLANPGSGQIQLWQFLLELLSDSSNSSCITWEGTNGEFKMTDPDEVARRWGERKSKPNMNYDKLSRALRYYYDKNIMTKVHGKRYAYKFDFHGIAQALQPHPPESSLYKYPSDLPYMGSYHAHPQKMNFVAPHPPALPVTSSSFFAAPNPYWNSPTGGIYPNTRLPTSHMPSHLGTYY
# Procedure, shortened: as §1
# [4] = target: SPIB (Homo sapiens, UniProt Q01892 1-262)
# Procedure, shortened: as §1
# [5] = target: ETV5 (Homo sapiens, UniProt P41161 1-510)
# Procedure, shortened: as §1
# [6] = target: T4, ELK4 (Homo sapiens, UniProt P28324-2 1-405)
# T4 sequence: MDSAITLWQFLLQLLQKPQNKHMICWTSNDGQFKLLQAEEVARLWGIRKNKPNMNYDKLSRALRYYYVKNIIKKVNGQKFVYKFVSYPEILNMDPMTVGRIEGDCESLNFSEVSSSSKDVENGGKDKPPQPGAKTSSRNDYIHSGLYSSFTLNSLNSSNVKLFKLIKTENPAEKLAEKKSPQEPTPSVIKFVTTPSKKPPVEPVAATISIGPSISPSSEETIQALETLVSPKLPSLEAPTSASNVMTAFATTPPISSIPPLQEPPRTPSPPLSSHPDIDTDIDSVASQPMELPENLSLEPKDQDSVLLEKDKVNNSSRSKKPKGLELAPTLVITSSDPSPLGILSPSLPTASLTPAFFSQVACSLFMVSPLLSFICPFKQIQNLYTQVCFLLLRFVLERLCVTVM
# Procedure, shortened: as §1
# [7] = target: T5, ELF3 (Homo sapiens, UniProt P78545 1-371)
# T5 sequence: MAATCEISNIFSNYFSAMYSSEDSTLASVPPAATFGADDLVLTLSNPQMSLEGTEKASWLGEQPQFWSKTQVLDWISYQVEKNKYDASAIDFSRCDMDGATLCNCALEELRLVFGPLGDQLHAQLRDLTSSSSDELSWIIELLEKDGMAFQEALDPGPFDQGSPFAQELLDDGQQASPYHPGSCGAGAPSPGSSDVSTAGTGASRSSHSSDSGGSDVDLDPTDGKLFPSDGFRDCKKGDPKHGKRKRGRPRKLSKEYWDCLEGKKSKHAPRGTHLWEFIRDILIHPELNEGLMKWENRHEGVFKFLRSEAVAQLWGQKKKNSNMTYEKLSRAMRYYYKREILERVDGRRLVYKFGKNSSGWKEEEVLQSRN
# Procedure, shortened: as §1
# [8] = target: T6, ERF (Homo sapiens, UniProt P50548 1-548)
# T6 sequence: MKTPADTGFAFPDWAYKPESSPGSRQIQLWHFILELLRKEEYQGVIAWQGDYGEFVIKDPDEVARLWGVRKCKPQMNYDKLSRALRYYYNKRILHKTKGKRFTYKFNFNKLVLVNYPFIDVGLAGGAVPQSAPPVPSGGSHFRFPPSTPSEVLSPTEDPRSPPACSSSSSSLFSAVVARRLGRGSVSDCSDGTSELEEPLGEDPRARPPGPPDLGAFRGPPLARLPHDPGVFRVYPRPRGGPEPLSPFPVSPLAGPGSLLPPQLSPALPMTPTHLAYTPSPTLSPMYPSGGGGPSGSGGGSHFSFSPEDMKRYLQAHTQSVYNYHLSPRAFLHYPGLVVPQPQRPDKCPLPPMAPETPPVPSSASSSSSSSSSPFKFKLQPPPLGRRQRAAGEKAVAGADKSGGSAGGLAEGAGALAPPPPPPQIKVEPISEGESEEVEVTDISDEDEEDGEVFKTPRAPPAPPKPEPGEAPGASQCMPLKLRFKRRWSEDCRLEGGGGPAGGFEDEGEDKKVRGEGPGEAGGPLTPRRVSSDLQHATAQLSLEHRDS
# Procedure, shortened: as §1
# [9] = target: T7, ETS2 (Homo sapiens, UniProt P15036 1-469)
# T7 sequence: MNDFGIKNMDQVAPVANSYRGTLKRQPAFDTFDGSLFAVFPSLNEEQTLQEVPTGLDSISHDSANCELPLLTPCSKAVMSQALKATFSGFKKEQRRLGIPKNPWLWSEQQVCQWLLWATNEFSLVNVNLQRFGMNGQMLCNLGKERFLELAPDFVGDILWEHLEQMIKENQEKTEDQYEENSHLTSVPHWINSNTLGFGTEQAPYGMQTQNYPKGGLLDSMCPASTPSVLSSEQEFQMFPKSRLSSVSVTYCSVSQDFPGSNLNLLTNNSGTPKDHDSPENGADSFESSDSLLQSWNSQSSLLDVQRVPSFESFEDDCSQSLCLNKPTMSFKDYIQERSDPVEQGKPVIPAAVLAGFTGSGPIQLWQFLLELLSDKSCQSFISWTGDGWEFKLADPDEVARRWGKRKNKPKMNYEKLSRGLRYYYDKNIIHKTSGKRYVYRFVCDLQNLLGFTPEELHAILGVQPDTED
# Procedure, shortened: as §1
# [10] = target: T8, SPDEF (Homo sapiens, UniProt O95238 1-335)
# T8 sequence: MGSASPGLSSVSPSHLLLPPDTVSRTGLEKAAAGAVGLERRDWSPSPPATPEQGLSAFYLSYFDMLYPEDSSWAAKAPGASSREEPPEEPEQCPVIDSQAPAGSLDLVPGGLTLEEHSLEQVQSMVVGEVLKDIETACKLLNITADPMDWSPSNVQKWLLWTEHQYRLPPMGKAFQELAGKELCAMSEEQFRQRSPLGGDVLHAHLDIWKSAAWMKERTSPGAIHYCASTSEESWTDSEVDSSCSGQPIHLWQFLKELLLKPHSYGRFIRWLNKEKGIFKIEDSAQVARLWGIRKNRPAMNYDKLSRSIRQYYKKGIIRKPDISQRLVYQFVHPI
# Procedure, shortened: as §1
# [11] = target: T9, ETV3 (Homo sapiens, UniProt P41162-2 1-143)
# T9 sequence: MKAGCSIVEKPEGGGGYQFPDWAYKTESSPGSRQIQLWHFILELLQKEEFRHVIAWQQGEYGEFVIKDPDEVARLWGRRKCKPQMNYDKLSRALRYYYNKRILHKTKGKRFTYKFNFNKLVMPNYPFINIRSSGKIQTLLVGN
# Procedure, shortened: as §1
# [12] = target: ELF1 (Homo sapiens, UniProt P32519 1-619)
# Procedure, shortened: as §1
# [13] = target: T10, EHF (Homo sapiens, UniProt Q9NZC4 1-300)
# T10 sequence: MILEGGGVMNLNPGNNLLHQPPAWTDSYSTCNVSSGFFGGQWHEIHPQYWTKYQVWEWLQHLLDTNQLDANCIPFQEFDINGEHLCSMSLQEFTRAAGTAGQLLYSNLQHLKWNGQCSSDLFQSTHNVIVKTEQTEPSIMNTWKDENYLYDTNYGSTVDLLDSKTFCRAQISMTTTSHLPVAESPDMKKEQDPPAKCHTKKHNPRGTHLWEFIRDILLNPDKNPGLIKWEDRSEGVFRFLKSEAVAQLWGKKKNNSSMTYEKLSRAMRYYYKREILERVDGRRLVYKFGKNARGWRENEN
# Procedure, shortened: as §1
# [14] = target: ETV1 (Homo sapiens, UniProt P50549 1-477)
# Procedure, shortened: as §1
# [15] = target: T11, ETV3L (Homo sapiens, UniProt Q6ZN32 1-361)
# T11 sequence: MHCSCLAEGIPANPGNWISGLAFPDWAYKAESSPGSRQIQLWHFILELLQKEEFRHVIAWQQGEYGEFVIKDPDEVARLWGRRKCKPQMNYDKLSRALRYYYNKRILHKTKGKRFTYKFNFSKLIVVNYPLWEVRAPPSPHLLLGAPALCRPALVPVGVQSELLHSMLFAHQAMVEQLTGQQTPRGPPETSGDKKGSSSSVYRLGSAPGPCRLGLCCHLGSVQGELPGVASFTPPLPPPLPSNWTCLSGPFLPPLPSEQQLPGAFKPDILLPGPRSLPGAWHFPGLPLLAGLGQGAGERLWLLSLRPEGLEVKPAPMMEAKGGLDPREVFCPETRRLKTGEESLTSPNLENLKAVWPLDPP
# Procedure, shortened: as §1
# [16] = target: T12, ETV7 (Homo sapiens, UniProt Q9Y603 1-341)
# T12 sequence: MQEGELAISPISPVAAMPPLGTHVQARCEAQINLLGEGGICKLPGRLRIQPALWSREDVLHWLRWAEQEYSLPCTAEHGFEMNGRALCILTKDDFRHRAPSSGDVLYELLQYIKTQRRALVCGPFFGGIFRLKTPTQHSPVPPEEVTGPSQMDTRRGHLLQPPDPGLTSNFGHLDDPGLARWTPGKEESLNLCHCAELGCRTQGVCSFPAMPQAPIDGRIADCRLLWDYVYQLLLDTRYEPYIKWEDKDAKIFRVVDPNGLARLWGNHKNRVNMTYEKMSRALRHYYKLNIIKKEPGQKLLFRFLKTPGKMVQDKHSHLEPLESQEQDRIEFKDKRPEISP
# Procedure, shortened: as §1
# [17] = target: ETV6 (Homo sapiens, UniProt P41212 1-452)
# Procedure, shortened: as §1
# Chain of ETV5 (P41161 whole entry): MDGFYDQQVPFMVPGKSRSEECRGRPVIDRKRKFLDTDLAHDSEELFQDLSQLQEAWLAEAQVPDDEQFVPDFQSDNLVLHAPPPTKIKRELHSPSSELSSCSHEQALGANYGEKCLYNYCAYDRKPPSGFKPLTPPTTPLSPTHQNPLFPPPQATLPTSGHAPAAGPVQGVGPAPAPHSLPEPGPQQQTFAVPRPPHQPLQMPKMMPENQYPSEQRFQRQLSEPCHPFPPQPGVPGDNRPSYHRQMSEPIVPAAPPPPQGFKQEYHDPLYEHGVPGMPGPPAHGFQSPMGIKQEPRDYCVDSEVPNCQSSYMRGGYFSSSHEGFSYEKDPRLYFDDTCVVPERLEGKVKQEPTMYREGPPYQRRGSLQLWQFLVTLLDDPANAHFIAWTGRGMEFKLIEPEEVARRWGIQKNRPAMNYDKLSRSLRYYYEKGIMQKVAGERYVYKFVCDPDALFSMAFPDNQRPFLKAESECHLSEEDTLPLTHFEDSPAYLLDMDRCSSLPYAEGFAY
# Chain of SPIB (Q01892 whole entry): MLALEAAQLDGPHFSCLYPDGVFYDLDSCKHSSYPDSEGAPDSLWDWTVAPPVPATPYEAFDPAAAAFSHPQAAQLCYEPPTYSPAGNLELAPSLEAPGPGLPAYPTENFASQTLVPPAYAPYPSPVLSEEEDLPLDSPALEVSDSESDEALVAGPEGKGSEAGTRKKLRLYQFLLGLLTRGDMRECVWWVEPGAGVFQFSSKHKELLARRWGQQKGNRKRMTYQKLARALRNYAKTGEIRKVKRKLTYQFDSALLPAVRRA
# Chain of ELF1 (P32519 whole entry): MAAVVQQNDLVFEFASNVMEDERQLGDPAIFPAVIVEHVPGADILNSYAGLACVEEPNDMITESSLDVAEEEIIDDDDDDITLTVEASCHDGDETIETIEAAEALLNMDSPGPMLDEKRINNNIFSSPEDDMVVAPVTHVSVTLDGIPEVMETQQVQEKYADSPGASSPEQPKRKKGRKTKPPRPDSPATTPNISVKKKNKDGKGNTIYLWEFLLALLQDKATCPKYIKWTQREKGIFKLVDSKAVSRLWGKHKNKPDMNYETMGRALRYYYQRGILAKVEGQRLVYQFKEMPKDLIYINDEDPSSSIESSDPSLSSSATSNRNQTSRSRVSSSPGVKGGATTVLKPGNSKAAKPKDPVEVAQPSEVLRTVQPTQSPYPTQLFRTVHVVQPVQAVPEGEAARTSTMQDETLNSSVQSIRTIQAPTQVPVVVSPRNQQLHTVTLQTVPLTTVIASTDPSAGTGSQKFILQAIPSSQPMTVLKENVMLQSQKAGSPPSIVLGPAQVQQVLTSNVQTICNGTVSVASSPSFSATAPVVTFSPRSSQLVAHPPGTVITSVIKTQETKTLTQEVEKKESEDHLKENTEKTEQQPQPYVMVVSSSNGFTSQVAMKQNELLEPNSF
# Chain of ETV6 (P41212 whole entry): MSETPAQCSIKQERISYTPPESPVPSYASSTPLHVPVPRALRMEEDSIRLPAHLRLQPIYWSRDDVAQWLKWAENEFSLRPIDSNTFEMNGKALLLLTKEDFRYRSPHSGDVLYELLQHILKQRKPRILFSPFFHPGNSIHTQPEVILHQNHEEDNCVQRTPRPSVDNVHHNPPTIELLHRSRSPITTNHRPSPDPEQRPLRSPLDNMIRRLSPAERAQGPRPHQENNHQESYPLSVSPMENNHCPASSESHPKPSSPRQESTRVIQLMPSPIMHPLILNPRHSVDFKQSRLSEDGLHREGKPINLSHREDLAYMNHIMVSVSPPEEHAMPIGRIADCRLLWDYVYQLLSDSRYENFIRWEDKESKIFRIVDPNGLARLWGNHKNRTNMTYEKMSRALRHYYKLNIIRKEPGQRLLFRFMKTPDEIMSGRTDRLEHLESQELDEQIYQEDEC
# Chain of ETV1 (P50549 whole entry): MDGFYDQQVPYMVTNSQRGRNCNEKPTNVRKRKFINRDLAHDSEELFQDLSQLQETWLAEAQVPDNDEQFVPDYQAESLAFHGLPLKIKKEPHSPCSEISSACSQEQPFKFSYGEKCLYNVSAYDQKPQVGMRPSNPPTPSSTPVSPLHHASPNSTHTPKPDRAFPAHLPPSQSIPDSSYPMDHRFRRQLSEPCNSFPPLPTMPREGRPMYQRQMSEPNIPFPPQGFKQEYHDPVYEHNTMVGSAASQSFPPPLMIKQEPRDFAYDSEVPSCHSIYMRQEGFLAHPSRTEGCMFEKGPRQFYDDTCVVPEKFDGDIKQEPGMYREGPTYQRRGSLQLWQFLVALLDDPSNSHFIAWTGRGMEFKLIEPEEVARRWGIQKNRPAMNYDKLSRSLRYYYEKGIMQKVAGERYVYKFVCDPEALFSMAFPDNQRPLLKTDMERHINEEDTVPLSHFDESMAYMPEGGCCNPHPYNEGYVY
sequence,measurement,setting,value
TAGTAG,binding signal,[1],"1.02 fold enrichment (6-mer frequency, TF over GST control)"
same,binding signal,[2],"1.01 fold enrichment (6-mer frequency, TF over GST control)"
same,binding signal,[3],"1.01 fold enrichment (6-mer frequency, TF over GST control)"
same,binding signal,[4],"1.02 fold enrichment (6-mer frequency, TF over GST control)"
same,binding signal,[5],"1.04 fold enrichment (6-mer frequency, TF over GST control)"
same,binding signal,[6],"1.02 fold enrichment (6-mer frequency, TF over GST control)"
same,binding signal,[7],"1.1 fold enrichment (6-mer frequency, TF over GST control)"
same,binding signal,[8],"1.02 fold enrichment (6-mer frequency, TF over GST control)"
same,binding signal,[9],"1.06 fold enrichment (6-mer frequency, TF over GST control)"
same,binding signal,[10],"1.02 fold enrichment (6-mer frequency, TF over GST control)"
same,binding signal,[11],"1.13 fold enrichment (6-mer frequency, TF over GST control)"
CGAATC,binding signal,[1],"1.01 fold enrichment (6-mer frequency, TF over GST control)"
same,binding signal,[2],"1.14 fold enrichment (6-mer frequency, TF over GST control)"
same,binding signal,[3],"1.05 fold enrichment (6-mer frequency, TF over GST control)"
same,binding signal,[12],"1 fold enrichment (6-mer frequency, TF over GST control)"
same,binding signal,[13],"1.06 fold enrichment (6-mer frequency, TF over GST control)"
same,binding signal,[4],"1.13 fold enrichment (6-mer frequency, TF over GST control)"
same,binding signal,[5],"1.07 fold enrichment (6-mer frequency, TF over GST control)"
same,binding signal,[6],"1.09 fold enrichment (6-mer frequency, TF over GST control)"
same,binding signal,[7],"1.11 fold enrichment (6-mer frequency, TF over GST control)"
same,binding signal,[14],"1.02 fold enrichment (6-mer frequency, TF over GST control)"
same,binding signal,[8],"1.15 fold enrichment (6-mer frequency, TF over GST control)"
same,binding signal,[15],"1 fold enrichment (6-mer frequency, TF over GST control)"
same,binding signal,[10],"1.12 fold enrichment (6-mer frequency, TF over GST control)"
same,binding signal,[16],"1.02 fold enrichment (6-mer frequency, TF over GST control)"
same,binding signal,[17],"1.01 fold enrichment (6-mer frequency, TF over GST control)"
